In the library only some 5.7% were active in any assay of this set; here they are far more common.
VP16 counter: VP16 counterscreen qHTS for inhibitors of ROR gamma transcriptional activity | Drosophila S2 Gal4-VP16 UAS-luciferase, luminescence, 20 h | Potency, µM (highest dose often 53.6 µM), for inactives: top-dose activity, negative = inhibition, hits mostly inhibitors | actives 3.5% (n = 310,000) | AID 2546, 2010;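 note: Gal4-VP16 expression switched on by copper sulfate through the metallothionein promoter; nearly all actives have a fitted effect of over 50% in size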
B2AR arrestin: qHTS assay of beta-arrestin-biased ligands of beta2-adrenergic receptor; Potency, µM (titrated, usually from 46.1 µM), for inactives: at the top dose activation, usual class: activators; Beta-2 adrenergic receptor (Homo sapiens), P07550; beta-arrestin recruitment to beta2AR, cell-based reporter; actives 0.02% (n = 330,000); AID 492947, 2010;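 note: 0% = DMSO controls and full agonism = EC100 isoproterenol or metaproterenol; nearly all actives have a fitted effect of over 65% in size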
Target sequence (P07550 whole entry, looked up): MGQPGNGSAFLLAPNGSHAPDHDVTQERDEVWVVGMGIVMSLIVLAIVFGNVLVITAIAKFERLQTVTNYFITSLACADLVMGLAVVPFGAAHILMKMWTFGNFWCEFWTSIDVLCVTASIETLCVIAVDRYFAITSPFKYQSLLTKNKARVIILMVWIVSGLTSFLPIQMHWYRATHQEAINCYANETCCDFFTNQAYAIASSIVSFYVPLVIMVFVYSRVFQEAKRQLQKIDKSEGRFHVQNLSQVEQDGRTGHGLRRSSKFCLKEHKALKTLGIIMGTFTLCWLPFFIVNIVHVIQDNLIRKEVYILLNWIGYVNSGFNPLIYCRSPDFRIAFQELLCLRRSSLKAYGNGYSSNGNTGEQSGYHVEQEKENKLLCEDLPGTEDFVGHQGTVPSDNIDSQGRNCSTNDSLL
RORg inh: qHTS for inhibitors of ROR gamma transcriptional activity | Potency, µM (doses to about 53.6 µM), for inactives: top-dose activity change, negative = inhibition, usual class: inhibitors | Nuclear receptor ROR-gamma (Mus musculus), P51450 | Drosophila S2 Gal4-RORgamma UAS-luciferase reporter, 20 h | AID 2551, 2010 | actives 5.4% (n = 310,000); note: nearly all actives have a fitted effect of over 60% in size
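Stable Schneider cell line, Gal4 DNA-binding domain fused to ROR gamma, UAS-luciferase. Cmpd 1 hr RT → CuSO4 700 uM final → 20 hr RT → luciferase reagent 10 min → luminescence.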
NPSR antag: qHTS Assay for Antagonists of the Neuropeptide S Receptor: cAMP Signal Transduction | Potency, µM (titrated, usually from 38.3 µM), inactives show at the top dose activity change, negative = inhibition, usual class: inhibitors | CHO-NPSR cells, cAMP TR-FRET, antagonist mode | actives 1% (n = 220,000); note: nearly all actives have a fitted effect of over 50% in size
The depositor's hits bear a star; ? = inconclusive; nt = not tested or not shown; ! = not active in a repeat; [ ] = another dose, or the depositor's remark. Calls come from the whole dose curve; as a rule, active = well fitted curve in the direction sought with a large enough effect; inconclusive = small, poorly fitted or top-dose-only effect, or another doubt; inactive = no such curve, though single readings can be large; an effect the other way counts as inactive or inconclusive. Unless noted, % is set by controls: 0 for no effect and ±100 for the full control effect; potency is the fitted concentration of half-maximal effect.

SMILES | VP16 counter | B2AR arrestin | RORg inh | NPSR antag
CC1=C(/C=C/C(C)=C/C=C/C(C)=C/C(=O)Nc2ccc(O)cc2)C(C)(C)CCC1 | 5µM*! | 0% | 4.5µM*! | -21%[46.1 µM]
CCn1c(-c2cc(-c3ccc(C)cc3)nc3ccccc23)n[nH]c1=S | -19% | -1% | 1.1µM* | -40%
CC(C)(C)OC(=O)[C@H](Cc1ccccc1)NC(=O)c1nc[nH]c1C(=O)NCCCCCN | nt | 0% | nt | nt
Cc1ccc(/C=N/Nc2nc(C)cc(C)n2)cc1 | 1% | 0% | 10µM* | 6%
COc1ccc(CCN(Cc2cc3ccc(C)cc3n3nnnc23)C(C)=O)cc1OC | -10% | 0% | -4% | -18%
Nc1nonc1-n1nnc(C(=O)N/N=C/c2ccc(OCc3ccccc3)cc2)c1COc1ccc(F)cc1 | 1% | 0% | -7% | -32%
O=C(O)c1ccc(S(=O)(=O)N[C@H](Cc2ccc(O)cc2)C(=O)O)cc1 | 1% | 0% | -1% | nt
CC(=O)Oc1ccc2c(c1)OC(c1ccccc1)CC21CC(C)(C)NC(=S)N1 (stereo not drawn) | ? | -1% | 10µM* | -8%[46.1 µM]
O=C1C(Cl)=C(NCc2cccnc2)C(=O)c2ccccc21 | ? | 0% | 10µM* | nt
Cc1c(-c2ccccc2)[n+](=O)c(-c2ccc(Cl)cc2)c(C)n1[O-] | -12%[10 µM] | 1% | 5% | 2%
Cc1cn(-c2cc(NC(=O)c3ccc(C)c(NC(=O)c4cccc(-c5cn[nH]c(=O)c5)c4)c3)cc(C(F)(F)F)c2)cn1 | 12% | 0% | 10% | nt
COc1ccc(-c2nc3cnc(N(C)C)nc3n(CCC#N)c2=O)cc1 | 6% | nt | -4% | nt
Cc1[nH]c2ccccc2c1/C=N/Nc1nc(Nc2ccc(F)cc2)nc(N2CCOCC2)n1 | 5.6µM* | 0% | 2.5µM* | ?
c1ccc(-c2noc(C3CCC3)n2)nc1 | 16% | 0% | 5% | 17%
C=C(C)[C@H]1CC=C(CO)CC1 | -4% | nt | -2% | nt
CCN1C(=NCc2cc(OC)c(OC)c(OC)c2)N[C@@H](c2cccc(F)c2)C(C(=O)OC)=C1C | -16% | 0% | 17% | nt
O=C1OC2C[C@H]1[C@@H]1C(=O)N(Cc3ccccc3)CCC1C2I (stereo partly drawn) | 3% | nt | -7% | nt
Cc1cc(S(=O)(=O)Nc2ccc(F)cc2)c(C)s1 | ? | 0% | ? | ?
CC(=O)c1cccc(NC(=S)NC(=O)c2cccc(Cl)c2)c1 | 10µM* | -1% | 2.8µM* | -15%
O=C(/C=C/c1ccccc1)NC(=S)NNC(=O)Cc1cccs1 | 5µM* | 0% | 2.5µM* | -14%[46.1 µM]
CC(C)(C)c1ccc(OCC(=O)Nc2ccncc2)cc1 | -8% | 0% | ? | nt
Cc1cccc(NC(=S)N/N=C/C(C)c2ccccc2)c1C (stereo not drawn) | 7.9µM* | 4% | 1.3µM* | -29%
O=C1/C(=C/c2cccnc2)SC(=S)N1N1CCOCC1 | -14% | -1% | -43% | 3%
CCOC(=O)NC(NC(=O)OCC)C(=O)c1ccccc1 | 3% | 0% | 19% | -1%[46.1 µM]
COc1ccccc1C(=O)NCc1n[nH]c(=S)n1Cc1ccccc1 | 1% | 0% | ? | 2%
SMILES | VP16 counter | B2AR arrestin | RORg inh | NPSR antag
COc1ccccc1N1CCN(C(=S)NC(=O)/C=C/c2ccccc2)CC1 | 7.1µM* | 0% | 0.89µM* | 17%
O=C(N=Nc1c(O)n(Cc2ccccc2)c2ccccc12)c1cc2ccccc2cc1O | -46% | 0% | ? | ?
NC(=O)c1ccc(NC(=O)COC(=O)c2c3c(nc4ccccc24)/C(=C\c2cccs2)CCC3)cc1 | 5µM* | 0% | 4.5µM* | -38%
CC(C)CN1CCC2(CC1)CCN(C(=O)c1cccc(F)c1)CC2 | -3% | nt | -2% | nt
CCOc1ccc(-c2nnc(-c3ccncc3)o2)cc1 | ? | 0% | 13µM* | -18%[46.1 µM]
CC(C)C[C@H](NC(=O)c1nc[nH]c1C(=O)NC(c1ccccc1)c1ccccc1)C(=O)OCc1ccccc1 | 4.5µM* | 0% | 2.5µM* | 50%
Cc1ccc(N=Nc2c(N)[nH]n3c(=O)cc(C)nc23)cc1 | -24% | -1% | 10µM* | -30%
COc1cc(/C=C(\C#N)c2nc3ccccc3s2)ccc1OCC(=O)Nc1ccccc1 | -20% | 4% | 0.13µM* | -24%
CCOC(=O)c1ccc(-c2ccc(/C=N/NC(=O)c3cncc(Br)c3)o2)cc1 | ? | -1% | ? | -25%
CC(C)c1ccc(NC(=O)c2ccc3c(c2)C(=O)N(Cc2cccnc2)C3=O)cc1 | 18µM* | -2% | ? | nt
COc1ccccc1-c1cn[nH]c1-c1ccc(OCc2ccc(F)cc2)cc1O | ? | -1% | 7.9µM* | ?
C=CCn1c(SCC(=O)Nc2sccc2C(N)=O)nc2sc(C)c(C)c2c1=O | 22% | 0% | 10% | -13%[46.1 µM]
S=c1[nH]nc(COc2ccc3ccccc3c2)o1 | 4µM* | -1% | ? | -14%[46.1 µM]
O=C(CCCl)Nc1nnc(SCC(=O)NC2CCCC2)s1 | 2µM* | -1% | -38% | nt
Cc1nccn1CCCNC(=O)CC1C(=O)NCCN1Cc1ccc(F)cc1Cl (stereo not drawn) | -7% | -1% | -5% | nt
OC1(c2ccc(Cl)cc2)CCN(Cc2c[nH]c3ccccc23)CC1 | -1% | nt | -40% | -8%[46.1 µM]
N#CC1(C#N)[C@@H](C(=O)C23CC4CC(CC(C4)C2)C3)C12CCOCC2 | -7% | 0% | -8% | -7%
CCOC(=O)C(=O)N(Nc1ccccc1C)c1ccccc1C | ? | 0% | 2.8µM* | 9%
CCOC(=O)C1CCN(C(=O)c2ccc(C)o2)CC1 | nt | 0% | nt | nt
CCOc1ccccc1NC(=S)N1CCN(c2cccc(OC)c2)CC1 | ? | -1% | 13µM* | nt
Cc1ccc(/C=N/N=C2/NC(=O)CS2)o1 | ? | 0% | 13µM* | 5%
CCOC(=O)c1ccc(NC(=O)c2ccc3c(c2)C(=O)N(Cc2cccnc2)C3=O)cc1 | 11µM* | 0% | -52% | nt
O=C(Nc1nc2c(s1)CCCC2)c1ccc(Br)s1 | ? | 0% | 11µM* | ?
Cc1cc(C)c2nc(NC(=O)c3ccc(OCC4CCCO4)cc3)sc2c1 (stereo not drawn) | -17% | 0% | 1µM* | 2%
COCCCNc1nc(=S)[nH]c2cc(OC)c(OC)cc12 | 3% | 0% | ? | ?
COc1cc(/C=N/Nc2ccc(C(F)(F)F)cn2)ccc1O | 5% | 0% | -16% | -18%
O=C(Nc1nc2ccccc2n1CCOc1ccc(Cl)cc1)c1ccco1 | 2.5µM* | 0% | 1.4µM* | -26%[46.1 µM]
NC[C@@H]1O[C@@H](O[C@H]2[C@H](O)[C@H](O[C@@H]3O[C@H](CO)[C@@H](O)[C@H](N)[C@@H]3O)[C@@H](N)C[C@H]2N)[C@H](N)C[C@@H]1O | 3%[17 µM] | nt | 0%[2.98 µM] | nt
S=c1[nH]c2cc(Cl)ccc2s1 | ? | 0% | 13µM* | -5%[46.1 µM]

High-throughput results from PubChem.
